Screens deposited in PubChem by National Center for Advancing Translational Sciences (NCATS).
RORgamma inh = ROR gamma (mouse) transcription inhibition; P51450; Potency, µM (doses to about 53.6 µM), without a hit: at the top dose activity change, negative = inhibition, hits mostly inhibitors; 5.4% of 310,000 active; Drosophila S2 Gal4-RORgamma UAS-luciferase reporter, 20 h; further: nearly all actives have a fitted effect of over 60% in size
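Using a luciferase readout, inhibitors were identified by reduced reporter activity in Drosophila cells coexpressing a copper-inducible Gal4–ROR gamma fusion and UAS-driven Photinus luciferase, incubated 20 hr after 700 uM copper sulfate.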
TDP1 cell noCPT = qHTS for Inhibitors of human tyrosyl-DNA phosphodiesterase 1 (TDP1): qHTS in cells in absence of CPT; 15% of 420,000 active; Potency, µM (highest dose often 46.2 µM), for the others: at the top dose activity change, negative = growth inhibition, usual class: inhibitors; AID 686978, 2013; DT40 Tdp1-/- hTDP1 cells, no CPT, ATP luminescence, 48 h; further: nearly all actives have a fitted effect of over 55% in size
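Stably hTDP1-transfected Tdp1-null chicken DT40 cells were treated with library compounds minus camptothecin and grown for at least 48 hr at 37 °C, after which cellular ATP was quantified by luminescence.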
12-LOX inh = inhibitors of human 12S-lipoxygenase ALOX12 | purified 12hLO, xylenol orange hydroperoxide absorbance | P18054 | 1.1% of 580,000 active | Potency, µM (highest dose often 108 µM), inactives show top-dose activity change, negative = inhibition, hits mostly inhibitors
Target sequence (P18054 whole entry, looked up): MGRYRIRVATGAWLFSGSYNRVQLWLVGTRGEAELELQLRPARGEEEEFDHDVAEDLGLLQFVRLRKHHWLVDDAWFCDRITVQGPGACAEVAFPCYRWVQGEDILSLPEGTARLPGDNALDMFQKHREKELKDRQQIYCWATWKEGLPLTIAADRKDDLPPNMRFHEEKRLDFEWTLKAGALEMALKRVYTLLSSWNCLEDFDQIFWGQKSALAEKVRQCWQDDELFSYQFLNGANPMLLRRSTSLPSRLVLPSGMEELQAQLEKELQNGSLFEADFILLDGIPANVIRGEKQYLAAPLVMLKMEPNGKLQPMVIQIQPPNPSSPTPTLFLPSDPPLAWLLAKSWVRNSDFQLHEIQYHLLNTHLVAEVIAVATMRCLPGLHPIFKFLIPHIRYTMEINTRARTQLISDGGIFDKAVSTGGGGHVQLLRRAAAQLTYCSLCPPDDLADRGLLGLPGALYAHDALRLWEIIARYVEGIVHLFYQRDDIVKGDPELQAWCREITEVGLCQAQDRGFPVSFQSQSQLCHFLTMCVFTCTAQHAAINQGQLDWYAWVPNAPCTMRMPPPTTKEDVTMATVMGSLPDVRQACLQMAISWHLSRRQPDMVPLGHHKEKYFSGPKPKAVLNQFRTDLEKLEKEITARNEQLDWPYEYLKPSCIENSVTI
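Purified human 12hLO (150 nM final) in 25 mM Hepes, 0.01% Triton X-100, pH 7.0 was preincubated 15 min at room temperature with compound. Then 40 uM arachidonic acid was added, 30 min. Hydroperoxide was read by Fe-XO absorbance ratio 573/405 nm.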
VP16 counter = Gal4-VP16 reporter inhibition counter-screen; Potency, µM (highest dose often 53.6 µM), for inactives: top-dose activity, negative = inhibition, hits mostly inhibitors; Drosophila S2 Gal4-VP16 UAS-luciferase, luminescence, 20 h; 3.5% of 310,000 active;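 further: Gal4-VP16 expression switched on by copper sulfate through the metallothionein promoter; nearly all actives have a fitted effect of over 50% in size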
DT40 TDP1 CPT = DT40-hTDP1 cell growth loss with CPT; chicken DT40 Tdp1-/-;hTDP1 cells + 20 nM CPT, ATP luminescence, 48 h; Potency, µM (titrated, usually from 46.2 µM), without a hit: at the top dose activity change, negative = growth inhibition, most hits filed as inhibitors; 12% of 420,000 active; AID 686979; further: nearly all actives have a fitted effect of over 55% in size
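Chicken DT40 Tdp1-/- cells complemented with human TDP1, 400 cells/well, exposed to compounds plus 20 nM camptothecin for at least 48 h at 37 C; viability read as ATP content by CellTiter-Glo luminescence.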
ELG1 DNA repair = blocks ELG1-dependent DNA repair in HEK293T cells; 2.3% of 330,000 active; Potency, µM (titrated, usually from 46.1 µM), inactives show top-dose activity change, negative = inhibition, actives largely listed as inhibitors; HEK293T ELG1-luciferase reporter, luminescence, 16 h; DNA damage induced by 5-fluorouridine; further: nearly all actives have a fitted effect of over 55% in size
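Luminescence from the luciferase reporter, measured 30 min after ONE-Glo reagent at room temperature, was the read-out. Beforehand, 2,000 cells per well were exposed for 16 hr at 37 °C to 5-fluorouridine together with compound or vehicle.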
Numbers without * were called inactive; i = inactive; ? = inconclusive; / = no result given; [ ] = remark or other dose. Most compounds without a hit are left out; they make up all but 15% or so of the library. The call rests on the fitted dose curve; in most records, active means well fitted curve in the direction sought with a large enough effect; inconclusive means small, poorly fitted or top-dose-only effect, or another doubt; inactive means no such curve, though single readings can be large; an effect the other way counts as inactive or inconclusive. On the % scale 0 is the no-effect control and ±100 the full control effect; potency means the concentration at half of the fitted maximal effect.

SMILES	RORgamma inh	TDP1 cell noCPT	12-LOX inh	VP16 counter	DT40 TDP1 CPT	ELG1 DNA repair
CC(C)CNS(=O)(=O)c1ccc(CCC(=O)NCCC2=CCCCC2)cc1	35.9%	23.1µM*	32.0%	-7.7%	?	-16.7%
CCCn1c2c(c(O)c(C(=O)NC)c1=O)CCCC2	41.9%	?	?	2.9%	-17.1%	-7.8%
Cc1cccn2c(=O)c3cc(C(=O)N4c5ccccc5CC4C)n(C)c3nc12 (stereo not drawn)	-24.1%	16.4µM*	-4.9%	-4.9%	18.4µM*	5.2%
O=C(COc1ccc(F)cc1)N1CCCC(c2noc(COc3ccccc3F)n2)C1 (stereo not drawn)	/	/	13.2%	/	/	/
C=CCOc1c(CNc2nccs2)cccc1OCC	11.2µM*	-21.7%	23.6%	?	-10.2%	0.8%
CC1=C(C(=O)Nc2cccnc2)C(c2ccccc2Cl)n2nc(-c3ccccc3)nc2N1 (stereo not drawn)	/	-21.7%	-21.0%	/	?	/
Cc1ccc(-n2c(C)cc(C(=O)COC(=O)C3=NNC(=O)CC3)c2C)cc1	17.5%	?	i	3.7%	16.4µM*	17.5%
CCOc1ccc(CCNC(=O)C(CC(C)C)N2Cc3ccccc3C2=O)cc1OCC (stereo not drawn)	/	9.2µM*	3.4%	/	10.3µM*	/
O=C(CSc1ccccc1)NCc1ccc2c(c1)CCN2C(=O)c1ccc(F)cc1	/	-19.9%	-13.8%	/	-3.5%	/
CCOc1ccc(N2C(=O)c3ccccc3NC2(C)CC)cc1 (stereo not drawn)	/	-35.5%	130.9%	/	-9.5%	?
COCCN1C[C@H]2CN(C(=O)c3ccccc3OC)CCN2C1=O	/	/	4.6%[176 µM]	/	/	/
CC1CCN(C(=O)CSc2nc(-c3ccc(C(C)C)cc3)no2)CC1	/	23.1µM*	-40.0%	/	20.6µM*	/
Cc1ccc(-c2nn3c(-c4ccco4)nnc3c3ccccc23)cc1S(=O)(=O)NCC1CCCO1 (stereo not drawn)	?	5.8µM*	-10.8%	-26.4%	?	?
COc1ccc(C2(O)CCN(CC(=O)Nc3nc(-c4ccccc4)cs3)CC2)cc1	1.1%	?	2.3%	3.0%	?	23.1µM*
COc1cccc(-c2ccnc(-c3nnc(C)n3Cc3ccccc3)c2)c1	/	/	1.5%[176 µM]	/	/	/
c1ccc2sc(C3CCN(Cc4nnnn4Cc4ccc5c(c4)OCO5)CC3)nc2c1	24.2%	18.4µM*	-17.6%	-9.9%	?	?
Clc1cccc(CSc2nc(NCCc3ccccc3)c3ccccc3n2)c1	/	?	-15.7%	/	?	/
CCOc1ccc(Nc2nc(C)c(NC(=O)c3cccc(F)c3)c(Nc3ccc(OCC)cc3)n2)cc1	/	0.517µM*	?	/	0.651µM*	/
CNc1nn(-c2cccc(Cl)c2)nc1N	0.9%[0.365 µM]	2.06µM*	-14.3%	/	?	?
CCOC(=O)C1=CC[C@@H](c2cccc(Br)c2)N(S(=O)(=O)c2ccc(F)cc2)[C@H]1c1cccc(Cl)c1	/	10.3µM*	8.5%	/	20.6µM*	/
O=C(/C=C/c1ccco1)NC(=S)Nc1ccccc1O	11.2µM*	18.4µM*	?	?	?	?
C=CCNC(=S)/N=c1/scc(C)n1C	?	-4.1%	-24.9%	-0.8%	-28.7%	?
O=C(Nc1ccccc1)Nc1ncc([N+](=O)[O-])s1	?	4.61µM*	?	?	6.51µM*	?
CCOc1ccc(S(=O)(=O)N2CCCC(C(=O)N3CCOCC3)C2)cc1 (stereo not drawn)	19.6%	-24.7%	0.0%	5.8%	-0.4%	-5.4%
